Eight compounds from PubChem BioAssay (NCI) can be followed below.

SMILES strings stand for the structures. About 83,000 compounds went through this panel and 20% of them were active in at least one assay; those are over-represented in the sample as a whole.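 Cells were grown in 96-well plates and exposed to the test compound at a single concentration for 48 hours; results are reported as percent growth, with values below 10 considered active.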 Unmarked numbers belong to inactive results. Calls of active or inactive are those of the source.

Among the test systems are NCI-H23 lung; NCI-H226 lung; NCI-H322M lung; HOP-62 NSCLC; NCI-H460 lung; HOP-92 NSCLC; NCI-H522 lung; A549/ATCC NSCLC; 786-0 renal; COLO 205 colon; DU-145 prostate; K-562 leukemia; MALME-3M melanoma; MDA-MB-231 breast; RXF 393 renal; SF-268 CNS; SF-295 CNS; SF-539 CNS; UACC-257 melanoma; M14 melanoma.
Holding throughout (experiment): NCI-60 one-dose screen, 48 h (100 = growth as untreated, 0 = no growth, -100 = all killed)
Holding throughout (conditions): 10 µM unless noted

Turning to `COc1ccc(C(=O)N=Nc2c(O)n(C)c3ccccc23)cc1`, the growth in the test on NCI-H23 lung is 85.3%; with NCI-H226 lung, 91.1%; with NCI-H322M lung, 94.4%; with HOP-62 NSCLC it was 97.6%; in the test on NCI-H460 lung, 94%; with HOP-92 NSCLC it was 86.1%. Also, the growth in the test with NCI-H522 lung is 91.5%; with A549/ATCC NSCLC it was 105%; in the test on 786-0 renal, 106%; in the test on COLO 205 colon, 106%; with DU-145 prostate, 108%; with K-562 leukemia it was 89.3%. Also, the growth in the test on MALME-3M melanoma was 103%; in the test with MDA-MB-231 breast, 85.2%; in the test on RXF 393 renal, 100%; in the test on SF-268 CNS, 95.8%; in the test with SF-295 CNS, 101%; with SF-539 CNS, 89.8%. Also, the growth is 106% with UACC-257 melanoma and 101% in the test on M14 melanoma.
For `Nc1nn(C(=O)Nc2ccc(Cc3ccccc3)cc2)c2ccc(Cl)cc12`, the growth in the test with NCI-H23 lung is 70.1%; in the test with NCI-H226 lung, 63.5%; in the test on NCI-H322M lung it was 65.9%; in the test with HOP-62 NSCLC it was 67.8%; with NCI-H460 lung, 28.9%; with HOP-92 NSCLC, 99.8%. Also, the growth with NCI-H522 lung is 73.1%; in the test on A549/ATCC NSCLC it was 38.3%; with 786-0 renal, 64%; in the test with COLO 205 colon it was 34.9%; in the test with DU-145 prostate it was 85.6%; with K-562 leukemia, 3.86% (active). Also, the growth was 55.9% in the test on MALME-3M melanoma; 59.7% in the test on MDA-MB-231 breast; 93.3% in the test with RXF 393 renal; 81.4% in the test on SF-268 CNS; 27% with SF-295 CNS; -19.2% (active) with SF-539 CNS. Besides, the growth was 42.1% in the test with UACC-257 melanoma and 37.2% in the test with M14 melanoma.
`O=C1CN(CCN2CC(=O)N(Cc3ccccc3)C(=O)C2)CC(=O)N1Cc1ccccc1`: the growth in the test with NCI-H23 lung was 97.7%; in the test on NCI-H226 lung, 107%; in the test with NCI-H322M lung it was 104%; with HOP-62 NSCLC it was 91.2%; in the test with NCI-H460 lung it was 100%; in the test with HOP-92 NSCLC, 85%. For the same compound, the growth in the test on NCI-H522 lung was 98.8%; in the test with A549/ATCC NSCLC it was 102%; in the test on 786-0 renal it was 110%; in the test on COLO 205 colon it was 109%; with DU-145 prostate it was 117%; with K-562 leukemia, 107%. Further, the growth in the test with MALME-3M melanoma is 103%; with MDA-MB-231 breast it was 102%; with RXF 393 renal, 108%; with SF-268 CNS, 103%; with SF-295 CNS, 109%; in the test with SF-539 CNS, 115%. Moreover, the figures for the growth with UACC-257 melanoma and in the test on M14 melanoma were 98.4% and 109%, respectively.
As for `CCOC(=O)NCCc1ccccc1`, the growth with NCI-H23 lung was 101%; in the test on NCI-H226 lung it was 107%; with NCI-H322M lung, 93.2%; in the test on HOP-62 NSCLC, 99.7%; in the test on NCI-H460 lung, 112%; in the test on HOP-92 NSCLC, 82%. Also, the growth was 98.1% with NCI-H522 lung; 89.6% in the test with A549/ATCC NSCLC; 112% with 786-0 renal; 112% in the test with COLO 205 colon; 118% with DU-145 prostate; 91.4% in the test with K-562 leukemia. Also, the growth in the test on MALME-3M melanoma is 110%; with MDA-MB-231 breast, 116%; in the test on RXF 393 renal, 115%; in the test on SF-268 CNS, 114%; in the test on SF-295 CNS, 98.3%; in the test on SF-539 CNS, 111%. Also, the growth in the test with UACC-257 melanoma was 100%; in the test with M14 melanoma, 110%.
For `COc1ccc2c(c1OC)C(=O)O[C@H]2[C@H]1c2c(cc3c(c2OC)OCO3)CCN1C`, the growth is 92.5% with NCI-H23 lung; 99.6% in the test on NCI-H226 lung; 104% in the test with NCI-H322M lung; 98.1% with HOP-62 NSCLC; 105% in the test on NCI-H460 lung; 97% in the test with HOP-92 NSCLC. Moreover, the growth was 92% with NCI-H522 lung; 101% in the test on A549/ATCC NSCLC; 99.5% with 786-0 renal; 104% in the test on COLO 205 colon; 117% in the test with DU-145 prostate; 66.4% in the test on K-562 leukemia. The growth is 92.2% in the test with MALME-3M melanoma; 104% with MDA-MB-231 breast; 108% with RXF 393 renal; 110% with SF-268 CNS; 94.1% in the test with SF-295 CNS; 98.9% in the test with SF-539 CNS. Also, the growth with UACC-257 melanoma was 95.2%; with M14 melanoma it was 94.8%.
For `CC1CN(C2CCCCC2)C(=S)N(c2ccccc2)C1=O` (stereo not given), the growth is 100% in the test with NCI-H23 lung; 115% in the test with NCI-H226 lung; 107% with NCI-H322M lung; 93.7% in the test with HOP-62 NSCLC; 107% in the test with NCI-H460 lung; 92.8% in the test with HOP-92 NSCLC. The growth is 116% in the test on NCI-H522 lung; 102% with A549/ATCC NSCLC; 92.2% in the test on 786-0 renal; 127% in the test with COLO 205 colon; 115% in the test on DU-145 prostate; 117% with K-562 leukemia. The growth in the test on MALME-3M melanoma is 119%; in the test with MDA-MB-231 breast, 115%; with RXF 393 renal it was 123%; in the test with SF-268 CNS it was 102%; with SF-295 CNS it was 103%; in the test with SF-539 CNS it was 103%. Further, the growth with UACC-257 melanoma is 109%; in the test with M14 melanoma it was 108%.
Consider `COc1ccc(C(=O)n2nc(-c3ccccc3)nc2N)cc1OC`, for which the growth with NCI-H23 lung was 93.9%; with NCI-H226 lung, 79.9%; in the test with NCI-H322M lung it was 89.1%; in the test on HOP-62 NSCLC, 79.7%; with NCI-H460 lung, 98.3%; in the test on HOP-92 NSCLC it was 67%. Besides, the growth with NCI-H522 lung is 85.4%; in the test on A549/ATCC NSCLC, 95.1%; with 786-0 renal, 96.1%; in the test on COLO 205 colon it was 103%; in the test on DU-145 prostate, 104%; in the test with K-562 leukemia it was 80.1%. For the same compound, the growth in the test on MALME-3M melanoma is 102%; in the test with MDA-MB-231 breast, 85.1%; with RXF 393 renal, 98.3%; in the test with SF-268 CNS, 95.4%; in the test on SF-295 CNS it was 103%; in the test on SF-539 CNS, 91%. The results for the growth in the test with UACC-257 melanoma and in the test with M14 melanoma were 98.4% and 105%, respectively.
In the case of `c1cc2nc(-c3cn[nH]c3)c3c(c2cc1-c1cn[nH]c1)C1CCC3C1` (stereo not given), the growth in the test on NCI-H23 lung is 53%; in the test on NCI-H226 lung, 39.5%; with NCI-H322M lung, 75%; in the test on HOP-62 NSCLC, 47.8%; with NCI-H460 lung, 54%; in the test on HOP-92 NSCLC it was 28%. For the same compound, the growth in the test on NCI-H522 lung is 75.1%; in the test with A549/ATCC NSCLC, 74%; in the test with 786-0 renal, 81.5%; in the test on COLO 205 colon, 90.5%; in the test with DU-145 prostate it was 81.4%; with K-562 leukemia, 65%. Moreover, the growth is 61.4% with MALME-3M melanoma; 53% with MDA-MB-231 breast; 15.3% in the test with RXF 393 renal; 77% in the test with SF-268 CNS; 57.8% in the test with SF-295 CNS; 66.7% in the test with SF-539 CNS. Moreover, the growth was 83.9% with UACC-257 melanoma and 69.3% with M14 melanoma.
